Laboratory results reported in PubChem BioAssay (NCI).
About 83,000 compounds went through this panel and 20% of them were active in at least one assay; those are over-represented in the sample as a whole.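 Each cell line was grown in a 96-well plate and treated with one concentration of compound for 48 hours. Values below 10 were considered active.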 A number with no mark means an inactive call. Active and inactive are the calls of the source.

Tested on: NCI-H522 lung
Assay: NCI-60 one-dose screen, 48 h (100 = growth as untreated, 0 = no growth, -100 = all killed)
Settings: 10 µM

Row | SMILES | growth
1 | COc1ccc(C(=O)N2C=Cc3ccccc3C2C#N)cc1 (stereo unspecified) | 94.2%
2 | O=c1cn[nH]c2ccc(Br)cc12 | 91.3%
3 | CCOc1ccccc1/C=N\N=C(\N)N/N=C/c1ccccc1OCC | 7.36% (active)
4 | NC1=CC(=O)C(=O)c2cccnc21 | 59.8%
5 | COc1ccc(-c2nn(-c3cccc(Cl)c3)cc2-c2c(C#N)c(N)n(N)c(=O)c2C#N)cc1 | -46% (active)
6 | COc1ccc(-c2nn(-c3cccc(Cl)c3)cc2-c2c(C#N)c(=O)n3[nH]c(-c4ccc(C)cc4)nc3c2C#N)cc1 | 20.5%
7 | Cc1ccc(C(=O)C2C(=O)C3CCC2C3)cc1 (stereo unspecified) | 101%
8 | S=C1N(c2ccccc2)CN(C2CCCCC2)CN1c1ccccc1 | -29.7% (active)
9 | COc1ccc(/C(=N\N)C(=O)c2ccccc2)cc1 (tested in a mixture with another compound) | 72.7%
10 | COC(=O)c1c[nH]c2cc(OC(C)C)c(OC(C)C)cc2c1=O | 94.3%
11 | O[C@@H]1CO[C@H]2[C@@H]1OC[C@@H]2O | 111%
12 | COC(=O)C1OC1c1cc([N+](=O)[O-])ccc1OC (stereo unspecified) | 110%
13 | Cc1cc(NC(=O)c2ccc(C)c(Nc3nccc(-c4cccnc4)n3)c2)cc(-n2cnc(C)c2)c1 | 59.3%
14 | Cc1cc(Cl)ccc1Nc1nc(C(F)(F)F)ccc1C(=O)N/N=C/c1c(Cl)cccc1Cl | -16.7% (active)
15 | CN(C)CCC1(c2ccccc2)CCN(C)C1=O (stereo unspecified) | 86.4%
16 | CN(C)c1ncnc2c1nnn2C1OC(CO)C(O)C1O (stereo unspecified) | -25.2% (active)
